Experimental data from PubChem BioAssay (Tox21).
Values without a mark were called inactive. Calls of active or inactive are those of the source. The call rests on the fitted dose curve; in most records, active means well fitted curve in the direction sought with a large enough effect in the repeat runs; inconclusive means weak or mixed curves; inactive means flat fitted curve, though single readings scatter.

Assay: qHTS assay to test for compound auto fluorescence at 460 nm (blue) in HepG2 cell free culture (AID 720685)
Settings: Cell-free culture medium, blue autofluorescence 405/460 nm; series mostly up to 91.3 µM; fluorescence, % of fluorescent control: at the top concentration
Excerpt: U.S. Tox21 Program National Center for Advancing Translational Sciences [NCATS] NIH Chemical Genomics Center [NCGC] U.S. Environmental Protection Agency [EPA] National Institutes of Environmental Health Sciences [NIEHS] National Toxicology Program [NTP] U.S. Food and Drug Administration [FDA] Tox21 Assay Overview: Compound auto fluorescence often interferes with screening of the compound library against various biological targets and signaling pathways. Some of these compounds may have fluorophoric properties. Such properties may interfere with the assay outputs resulting in false positives and/or negatives. To decrease such complications and ensure the compound activities are relevant in terms of biological response, the Tox21 10K compound library was screened for auto fluorescence. From the fluorophores used as reporter signals in our screening assays, the auto fluorescence equivalencies of compounds against three fluorophores have been evaluated: Triamterene, Fluorescein and Rose Bengal sodium for blue, green and red fluorescence, respectively. The fluorescence intensities were measured using Excitation/Emission wavelengths at 405/460nm, 485/535nm and 540/590nm for blue, green and red labels, respectively. This assay includes the blue fluorescence data.
Tox21 Assay Protocol Summary: 5 uL of culture medium (MEM containing 10% FBS) per well was dispensed into black wall/clear bottom 1536-well plates using a Multidrop Combi Dispenser (ThermoFisher Scientific, Waltham, MA). After 23 nL compound or DMSO vehicle was transferred into assay plate by a pintool work station (Kalypsys, San Diego, CA), fluorescence intensities in the assay plates were measured by an Envision (PerkinElmer, Shelton, CT) plate reader using three labels for measuring blue, green and red fluorescence at […] 460, 535 and 590nm respectively.
On the % scale 0 is the no-effect control and ±100 the full control effect; potency means the concentration at half of the fitted maximal effect; tags describe the fitted curve by direction and shape or compound fluorescence and quenching.

Going from `Cc1c(C)c2c(c(C)c1OC(=O)c1cccnc1)CC[C@@](C)(CCC[C@H](C)CCC[C@H](C)CCCC(C)C)O2` to `CCOC(=O)NNc1ccc(N(CC)CC(C)O)nn1` (stereo not given), the “fluorescence, % of fluorescent control” value rises from -0.0363% [at 46 µM] to 0.113% [at 46 µM].

First: CCCCN(CCCC)CC(O)c1cc(Cl)cc2c1-c1ccc(Cl)cc1/C2=C/c1ccc(Cl)cc1 (stereo not given)
Second: CC(C(=O)O)c1ccc2c(c1)[nH]c1ccc(Cl)cc12 (stereo not given)
The “fluorescence, % of fluorescent control” value of the first is higher: 0.122% [at 46 µM] for the first, -0.0174% [at 46 µM] for the second.

Compared with `O=c1[nH]c(=O)n([C@H]2C[C@H](O)[C@@H](CO)O2)cc1F`, `Cc1nc2n(c(=O)c1CCN1CCC(c3noc4cc(F)ccc34)CC1)CCCC2` is lower in “fluorescence, % of fluorescent control” value: 0.0205% [at 46 µM] for the first, -0.0344% [at 46 µM] for the second.

First: CN1CCC[C@@H]1CCO[C@](C)(c1ccccc1)c1ccc(Cl)cc1
Second: Nc1nc(N)nc(-c2cc(Cl)ccc2Cl)n1
The “fluorescence, % of fluorescent control” value of the first is higher: 0.141% [at 46 µM] for the first, -0.0652% [at 46 µM] for the second.

Going from `Nc1ccc(NCCO)c([N+](=O)[O-])c1` to `O=[N+]([O-])c1ccc(O)cc1C(F)(F)F`, the “fluorescence, % of fluorescent control” value falls from -0.0793% to -0.44%.

Going from `CCCC1CCC(=O)CC1` to `CCCCOC(=O)CC`, the “fluorescence, % of fluorescent control” value falls from 0.0017% to 4.7e-06%.

First: O=C(Nc1ccc2c(O)c(N=Nc3ccc(N=Nc4ccc(S(=O)(=O)O)cc4)cc3)c(S(=O)(=O)O)cc2c1)c1ccccc1
Second: O=C(O)c1cc(O)c2ccccc2c1O
The “fluorescence, % of fluorescent control” value of the first is lower: -0.788% for the first, -0.0634% for the second.

First: c1ccsc1
Second: Sc1nc2ccccc2s1
The “fluorescence, % of fluorescent control” value of the first is lower: -0.0576% for the first, 0.0108% for the second.

Going from `CCC(C)(CCC(C)C)C(=O)[O][Sn]([CH3])([CH3])[O]C(=O)C(C)(CC)CCC(C)C` (stereo not given) to `C/C=C/C=C/COC(=O)C(C)C`, the “fluorescence, % of fluorescent control” value rises from -0.086% to 0.396%.

Going from `COC(=O)c1ccccc1OC` to `CCCC(=O)OCCc1ccccc1`, the “fluorescence, % of fluorescent control” value rises from -0.0716% to 0.0812%.

Going from `OC1CCC(C2CCCCC2)CC1` (stereo not given) to `C1CCC(SSC2CCCCC2)CC1`, the “fluorescence, % of fluorescent control” value rises from 0.0416% to 0.0652%.

Going from `O=C1NC(=O)[C@@H]2CC=CC[C@H]12` to `NC(=O)c1cccc([N+](=O)[O-])c1`, the “fluorescence, % of fluorescent control” value rises from 0.0266% to 0.0479%.

First: c1ccc(C(O[C@@H]2CCCN(CCc3ccc4c(c3)OCO4)C2)c2ccccc2)cc1
Second: O=C(Oc1ccccc1)Oc1ccccc1
The “fluorescence, % of fluorescent control” value of the first is lower: 0.001% for the first, 0.0028% for the second.

Going from `FC(F)(F)c1cccc(Cl)c1` to `Cc1ccc(-c2ccccc2)cc1`, the “fluorescence, % of fluorescent control” value falls from 0.0317% to -0.117%.

Going from `C=CCCC(=O)/C=C/C1C(C)=CCCC1(C)C` (stereo not given) to `CC(=O)OCC=C(C)C`, the “fluorescence, % of fluorescent control” value rises from 0.0437% to 0.107%.

For `NC(=S)NC(N)=S`, the “fluorescence, % of fluorescent control” value was -0.0303%.

Going from `COC(=O)Nc1nc2ccc(C(=O)c3ccccc3)cc2[nH]1` to `O=C(O)c1cc(-c2ccc(F)cc2F)ccc1O`, the fluorescence, % of fluorescent control falls from 0.0166% [at 18.6 µM] to -0.0315% [at 18.6 µM].

In the case of `Cc1cc(=O)oc2cc(O)cc(O)c12`, the Potency is reported as 39.8 µM [fluorescent] (active).
For `C=C(CC)C(=O)c1ccc(OCC(=O)O)c(Cl)c1Cl`, the Potency was “inactive”.
For `O=C1c2ccccc2C(=O)N1SC1CCCCC1`, the Potency was “inactive”.
For `Cc1c(C)c2c(c(C)c1O)CC[C@@](C)(CCC[C@H](C)CCC[C@H](C)CCCC(C)C)O2`, the Potency was “inactive”.
With `CC[N+](CC)(CC)CCOc1ccc(/C=C/c2ccccc2)cc1` the Potency was “inactive”.
In the case of `C#C[C@]1(OC(C)=O)CC[C@H]2[C@@H]3CCC4=C[C@@H](OC(C)=O)CC[C@@H]4[C@H]3CC[C@@]21C`, the Potency is reported as “inactive”.

With `Oc1cc(Cl)cc(Cl)c1Cl` the “fluorescence, % of fluorescent control” value was -0.113% [at 95.7 µM].
